PubChem BioAssay AID686978 (National Center for Advancing Translational Sciences (NCATS), 2013)
Hit rate of the full screen: of about 420,000 compounds, about 64,000 (15%) were called active. About 27% were inconclusive and are not listed. These entries were drawn from the full list. Values without a mark were called inactive. Calls come from the whole dose curve; as a rule, active = well fitted inhibition curve with a large enough effect; inconclusive = small, poorly fitted or top-dose-only effect; inactive = flat fitted curve, though single readings scatter.

assay: qHTS for Inhibitors of human tyrosyl-DNA phosphodiesterase 1 (TDP1): qHTS in cells in absence of CPT; conditions: DT40 Tdp1-/- hTDP1 cells, no CPT, ATP luminescence, 48 h; activity change, negative = growth inhibition: at 46.2 µM (top of the series); note: nearly all actives have a fitted effect of over 55% in size
From the text: Human tyrosyl-DNA phosphodiesterase 1 (TDP1) is a novel repair gene, and we propose to use it as a new target for anticancer drug development. TDP1 is not an essential protein, but under treatment with topoisomerase I poison (camptothecin: CPT), TDP1 works as a critical factor for cell survival. To directly identify novel TDP1 inhibitors active in a cellular environment, we have knocked-out the Tdp1 gene in chicken DT40 cells (Tdp1-/-) and generated a complemented counterpart cells that contains a stable transfection of the human TDP1 gene (Tdp1-/-;hTDP1 cells). For the primary screen, Tdp1-/-;hTDP1 cells will be exposed to small molecules in the presence or absence of CPT, and their growth kinetics will be evaluated after 48 hours by measuring ATP activity. […] The hit compounds will then be evaluated in the presence or absence of CPT using Tdp1-/- cells. […] In tertiary assays, biochemical gel-based assays will be used to assess whether the hit compounds specifically target TDP1.
To this end, we have screened this cell line against the MLSMR in two primary screens. In one screen we add CPT and in the other we screen in the absence of CPT; this AID represents the screen where CPT was absent.
NIH Chemical Genomics Center [NCGC]
NIH Molecular Libraries Probe Centers Network [MLPCN]
Assay Submitter (PI): Yves Pommier, NCI
DT40-hTDP1 cells without 20 nM Camptothecin (add 20 microL of DMSO in 1 L of cell culture medium) were dispensed at 400 cells/5microL/well in tissue culture treated 1536-well white wall/solid bottom assay plates (Greiner Bio-One North America, NC, U.S.A.) using a Multidrop Combi 8 channel dispenser (Thermo Fisher, Waltham, MA, USA). 23 nL compounds and controls were transferred using the pin tool (Kalypsys, San Diego, CA, USA) to the assay plates. The assay plates were then incubated at 37 masculineC for a minimum 48 hr. Three microL of Cell Titer Glo solution was added to the plates and incubated at RT in dark for 30 min. Luminescence was read using ViewLux (Perkin Elmer) with 1 sec exposure slow speed, high gain and 2x binning.
% is set by controls: 0 for no effect and ±100 for the full control effect; potency is the fitted concentration of half-maximal effect.

Compared with `Cc1ccc(C(=O)N/N=C/c2sc(=O)n(Cc3cccc(C(=O)O)c3)c2Cl)cc1`, `CCOC(=O)Cn1c(O)c(N=NC(=O)CNC(=O)Cc2ccccc2)c2ccccc21` is lower in “activity change, negative = growth inhibition” value: -2.17% for the first, -27.3% for the second.

Compared with `CCCN=C1NC(=O)C(CC(=O)NCCc2ccc(OC)c(OC)c2)S1` (stereo not drawn), `COc1ccc(CNC(=O)CC2Oc3ccc(C)cc3NC2=O)cc1` (stereo not drawn) is lower in “activity change, negative = growth inhibition” value: 9.83% for the first, -9.89% for the second.

Compared with `CC(=O)C1=C(C)NC(=O)NC1c1ccc2c(c1)OCO2` (stereo not drawn), `O=C(O)CSc1nnc(-c2ccc3c(c2)OCO3)n1-c1ccccc1` is lower in “activity change, negative = growth inhibition” value: 13.2% for the first, -10.5% for the second.

First: O=C1C=C(c2cccc(Cl)c2)C[C@@H](c2ccc(F)cc2)C1
Second: O=C(Nc1ccc2c(c1)C(=O)OC2)Nc1cccc2ccccc12
The “activity change, negative = growth inhibition” value of the first is lower: -20.4% for the first, -3.83% for the second.

First: CN(C)CC(C)(C)CNC(=O)c1cc(Br)cc(Br)c1O
Second: CCOC(=O)c1[nH]c2ccc(C)cc2c1N=C(C)N(C)C
The “activity change, negative = growth inhibition” value of the first is lower: 1.87% for the first, 3.19% for the second.

First: O=C(Cn1ncn2nc(-c3cccs3)cc2c1=O)NCc1cccc(Br)c1
Second: COc1ccc(CNC(=O)c2cc3c(=O)[nH]c4ccccc4c3s2)cc1
The “activity change, negative = growth inhibition” value of the first is lower: -23.6% for the first, 0.873% for the second.

Going from `Cc1c(C(=O)OCC(=O)N2CCCC2=O)oc2ccccc12` to `COC(=O)c1cc(NC(=O)c2cccnc2)ccc1N1CCOCC1`, the “activity change, negative = growth inhibition” value falls from 5.48% to 0.201%.

Compared with `C[n+]1ccccc1C1CCCC/C1=N\Nc1ccc([N+](=O)[O-])cc1[N+](=O)[O-]` (stereo not drawn), `CNc1ccc([N+](=O)[O-])cc1C(=O)O` is higher in “activity change, negative = growth inhibition” value: -16.1% for the first, 10.7% for the second.

Going from `CC(C)(C)NC(=O)Cn1cnc([N+](=O)[O-])n1` to `Cc1cccc(C)c1NC(=O)CSc1ccc([N+](=O)[O-])cn1`, the “activity change, negative = growth inhibition” value rises from -7.99% to -3.38%.

Compared with `CC(C)C(NC(=O)c1c(F)cccc1F)C(=O)NCc1ccncc1` (stereo not drawn), `CC(C)C(=O)NCc1cc(-c2ccc(Cl)cc2)no1` is higher in “activity change, negative = growth inhibition” value: -15.1% for the first, 8.37% for the second.

Compared with `CCN(CC(=O)NCC(=O)Nc1cccc(C)c1C)Cc1ccccc1`, `O=C(CCCCCNC(=O)c1ccccc1)N/N=C/c1ccccc1` is higher in “activity change, negative = growth inhibition” value: -7.77% for the first, -5.59% for the second.

Compared with `COc1cc(-c2n[nH]c(=S)n2Cc2ccccc2)cc(OC)c1OC`, `CCn1c(-c2ccncc2)n[nH]c1=S` is higher in “activity change, negative = growth inhibition” value: -25% for the first, -1.03% for the second.

First: CCOc1ccccc1-n1c(SCC(=O)NCc2ccco2)nnc1-c1ccncc1
Second: O=C(CSc1nnc(-c2ccncc2)n1-c1ccccc1)Nc1ccc(Cl)c(Cl)c1
The “activity change, negative = growth inhibition” value of the first is higher: -17.9% for the first, -28.5% for the second.

First: Cn1c(S(=O)(=O)O)nc2ccccc21
Second: Cc1ccc(Cc2cncc(O)c2)cc1S(=O)(=O)O
The “activity change, negative = growth inhibition” value of the first is higher: 21.1% for the first, -0.5% for the second.

Going from `O=C(NCC1CCCO1)c1ccc2ccccc2n1` (stereo not drawn) to `COc1ccc2cc(C(=O)NCC3CCCO3)[nH]c2c1` (stereo not drawn), the “activity change, negative = growth inhibition” value falls from 5.68% to 0.844%.

First: CSc1ccc(S(=O)(=O)NC2CCCCC2)cc1
Second: CC1(C(=O)NS(=O)(=O)c2ccc(C#N)cc2)CCN1C(=O)CC1CCCC1 (stereo not drawn)
The “activity change, negative = growth inhibition” value of the first is lower: -7.18% for the first, 11.1% for the second.

Compared with `Cc1cc(O)c(Sc2ccccc2)c(=O)o1`, `Cc1ccc2[nH]c(=O)c(CC(=O)O)c(-c3ccccc3)c2c1` is higher in “activity change, negative = growth inhibition” value: -11.9% for the first, 4.17% for the second.

Going from `Cc1ccc(-n2c(CNc3ccc(F)cc3)nnc2SCC(=O)N2CCOCC2)cc1` to `Cc1ccc(NC(=O)CSCC(=O)N2CCOCC2)cc1`, the “activity change, negative = growth inhibition” value rises from -29.1% to -23.6%.

Going from `CCN(CC(=O)Nc1c(F)cccc1F)C(=O)c1ccc(Sc2nncn2C)c([N+](=O)[O-])c1` to `CCOCC(=O)Nc1ncc(S(=O)(=O)c2ccc([N+](=O)[O-])cc2)s1`, the “activity change, negative = growth inhibition” value falls from -7.64% to -18.6%.

Compared with `Cc1ccc2[nH]c(=O)c(CC=C(Cl)Cl)c(C)c2c1`, `Cc1ccsc1C(=O)NNC(=O)COc1ccc(Br)cc1` is lower in “activity change, negative = growth inhibition” value: -2.49% for the first, -8.53% for the second.

Compared with `CN=C1S/C(=C\c2c(OC)cc(OC)cc2OC)C(=O)N1C`, `COc1ccc(OCC(=O)NCCS(=O)(=O)N2CCN(c3ccc(F)cc3)CC2)cc1` is higher in “activity change, negative = growth inhibition” value: 4.09% for the first, 7.95% for the second.

Going from `c1ccc2nc(C3=NCCN3)cnc2c1` to `O=C(C[n+]1ccccc1)N/N=C/c1ccc(O)cc1`, the “activity change, negative = growth inhibition” value falls from -5.64% to -28.4%.

In the case of `O=C1C=C(c2ccnc3cc(Cl)ccc23)C[C@@H](c2ccc3c(c2)OCO3)C1`, the Potency is reported as 16.4 µM (active).
For `CC(Nc1ccc([N+](=O)[O-])cc1[N+](=O)[O-])c1ccccc1` (stereo not drawn), the Potency was 20.6 µM (active).
In the case of `CCCc1cc(-c2n[nH]c(=S)n2Cc2ccccc2)cs1`, the Potency is reported as 29.1 µM (active).
For `Cc1ccc(Nc2nc(CSc3nnc(-c4ccncc4)n3-c3ccccc3C)cs2)cc1`, the Potency was 11.6 µM (active).
For `O=C(NCC1CCCO1)c1cc2c([nH]c3ccccc32)c(-c2ccc(F)cc2)n1` (stereo not drawn), the Potency was 1.84 µM (active).
In the case of `O=C(CSc1nnc(CN2CCCC2)n1-c1ccc(F)cc1)c1ccc2c(c1)OCO2`, the Potency is reported as 20.6 µM (active).
With `Cc1cccc(N(C)C(=O)c2cc3c(=O)[nH]c4ccc(C)cc4c3s2)c1` the Potency was 5.17 µM (active).
For `COc1ccc(CNC(=O)c2cc3c(=O)[nH]c4ccc(C)cc4c3s2)c(OC)c1`, the Potency was 20.6 µM (active).
With `NN=C(NN=Cc1ccccc1)c1ccccc1` the Potency was 20.6 µM (active).
